Experimental data from PubChem BioAssay (NCATS).
Results filed as inconclusive are left out. Values without a mark were called inactive. The source made the active and inactive calls. The call rests on the fitted dose curve; in most records, active means well fitted cell-killing curve with a large enough effect; inconclusive means small, poorly fitted or top-dose-only effect, or effect the other way; inactive means no such curve, though single readings can be large or run the other way.

assay: Viability qHTS for spleen associated tyrosine kinase inhibitor (SYKi) drug resistant MV4-11 cells (AID 1963824); settings: SYKi-resistant MV4-11 viability, CellTiter-Glo, 72 h; series mostly up to 45 µM; viability, % of control: at the top concentration; further: nearly all actives have a fitted effect of over 35% in size
Summary of the method: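 SYK inhibitor-resistant MV4-11 AML cells, 500 per well, added to predispensed compounds and incubated 72 hr at 37 C, 5% CO2. Viability measured by CellTiter-Glo luminescence after 10 min at room temperature.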
Potency means the concentration at half of the fitted maximal effect.

Compound | viability, % of control | Potency
COC(=O)C1=CO[C@@H](O[C@@H]2O[C@H](CO)[C@@H](O)[C@H](O)[C@H]2O)[C@@H]2[C@@H](C)[C@@H](O)C(O)[C@H]12 (stereo not given in full) | 115% [at 17.3 µM] | –
COc1ccc(CCC(=O)O)c(O[C@@H]2O[C@H](CO)[C@@H](O)[C@H](O)[C@H]2O)c1 | 90.4% | –
CNc1nc(Nc2ccc(C(=O)N3CCOCC3)cc2OC)nc2[nH]cc(Cl)c12 | – | 6.51 µM (active)
Cc1ccc(S(=O)(=O)NCc2ccc(C(=O)NCCN(Cc3ccccc3)C(C)C)cc2)cc1 | – | 14.6 µM (active)
C=C1CC[C@@H]2[C@@](C)(CO[C@@H]3O[C@H](CO)[C@@H](O)[C@H](O)[C@H]3O)[C@H](O)CC[C@@]2(C)[C@@H]1CC/C(C)=C/CO[C@@H]1O[C@H](CO)[C@@H](O)[C@H](O)[C@H]1O | 90.2% [at 17.3 µM] | –
COC(=O)C[C@H]1C(C)(C)[C@H](OC(C)=O)C2CC3=C4CC(=O)O[C@@H](c5ccoc5)[C@]4(C)CCC3[C@@]1(C)C2=O (stereo not given in full) | – | 3.55 µM (active)
CC(=O)O[C@@H]1C=C2[C@H](CC[C@@]3(C)[C@@]2(O)CC[C@H]2Cc4c([nH]c5ccccc45)[C@@]23C)O[C@@H]1C(C)(C)O | – | 8.93 µM (active)
C=CC(C)(/C=C/c1ccc(O)cc1)CCC=C(C)C (stereo not given) | – | 23.1 µM (active)
CC(=O)C1(C)CCC2C3C=C(C)C4=CC(=O)CCC4(C)C3CCC21C (stereo not given) | – | 7.31 µM (active)
Cn1ncnc1[C@@H]1c2n[nH]c(=O)c3cc(F)cc(c23)N[C@H]1c1ccc(F)cc1 | 71.3% | –
OCC1OC(Oc2cc(O)c3c(c2)OC(c2ccc(O)cc2)C(O)C3)C(O)C1O (stereo not given) | 80.8% [at 17.3 µM] | –
CC1(C)C=Cc2c(ccc3c2[N+]([O-])=C2C3(O)CC34NC(=O)C5(CCCN5C3=O)CC4C2(C)C)O1 (stereo not given) | 76.4% [at 17.3 µM] | –
CC(C)n1cnc2c(NCc3cccc(C(F)(F)F)c3)ncnc21 | – | 20.6 µM (active)
CNC(C)C(=O)NC(C(=O)N1CCCC1c1nc(C(=O)c2ccc(F)cc2)cs1)C1CCCCC1 (stereo not given) | – | 2.59 µM (active)
C[C@@H]1CCC2C(C)(C)[C@H](O)CC[C@]2(C)[C@@]12Cc1c(O)cc3c(c1O2)CN([C@@H](CCC(=O)O)C(=O)O)C3=O (stereo not given in full) | 93.5% [at 17.3 µM] | –
Cc1ccc(Cl)c(Nc2ccccc2C(=O)O)c1Cl | – | 15 µM (active)
CC(=O)O[C@@H]1[C@@H](CO)O[C@@](CO)(O[C@H]2O[C@H](COC(=O)/C=C/c3ccccc3)[C@@H](O)[C@H](O)[C@H]2O)[C@H]1O | 14.8% [at 17.3 µM] | –
C/C1=C\[C@@H](C)C[C@@H](C)[C@@H](Cc2cnco2)OC(=O)/C(C)=C/[C@@H](C)C[C@@H](C)[C@@H](Cc2cnco2)OC1=O | – | 0.502 µM (active)
Cc1c(CN(C)C(=O)/C=C/c2cnc3c(c2)CCC(=O)N3)oc2ccccc12 | 89% | –
N#Cc1ccc(Cn2cncc2CN2CCN(c3cccc(Cl)c3)C(=O)C2)cc1 | – | 2.95 µM (active)

Compound | viability, % of control | Potency
COc1cc(O)cc(C)c1C(=O)O[C@@H]1[C@H](O)[C@@H](CO)O[C@H]1n1ccc(=O)[nH]c1=O | – | 2 µM (active)
CC(=O)c1ccc(O[C@@H]2O[C@H](CO)[C@@H](O)[C@H](O)[C@H]2O)cc1 | 84.4% | –
Cc1noc(C)c1-c1cc(O)cc(C(O)c2ccccc2)c1 (stereo not given) | – | 1.46 µM (active)
Cc1cc(C)c2nc(-c3ccccn3)cc(C(=O)Nc3ccc(S(=O)(=O)Nc4onc(C)c4C)cc3)c2c1 | – | 25.9 µM (active)
CC(C)(C(=O)NCC(F)(F)C(F)(F)F)C(=O)NC1C(=O)Nc2ccccc2-c2ccccc21 (stereo not given) | – | 13 µM (active)
C[C@@H]1O[C@@H](O[C@H]2[C@H](O[C@H]3CC[C@@]4(C)C(CC[C@]5(C)C4C=C[C@]46OC[C@@]7(CCC(C)(C)C[C@H]74)[C@@H](O)C[C@]65C)[C@]3(C)CO)O[C@H](CO)[C@@H](O)[C@@H]2O[C@@H]2O[C@H](CO)[C@@H](O[C@@H]3O[C@@H](C)[C@H](O)[C@@H](O)[C@H]3O)[C@H](O)[C@H]2O)[C@H](O)[C@H](O)[C@H]1O (stereo not given in full) | – | 4.37 µM (active)
CNc1cccc(CCOc2ccc3c(c2)CN(CC(F)(F)F)C(=O)[C@H](CC(=O)O)C3)n1 | 54.7% | –
COc1cccc(CNC(=O)Nc2nc(-c3ccncc3)cs2)c1 | – | 18.4 µM (active)
N#Cc1cccnc1N1CCN(C(=O)c2cccc(Cc3n[nH]c(=O)c4ccccc34)c2)CC1 | – | 0.186 µM (active)
CCC(C)C(=O)O[C@H]1[C@H](O)[C@@]2(COC(C)=O)C(CC1(C)C)C1=CCC3[C@@]4(C)CC[C@H](O[C@@H]5O[C@H](C(=O)O)[C@@H](O)[C@H](O)[C@H]5O)[C@@](C)(CO)C4CC[C@@]3(C)[C@]1(C)C[C@@H]2O (stereo not given in full) | – | 3.48 µM (active)
COC(=O)c1ccc(O[C@@H]2O[C@H](CO)[C@@H](O)[C@H](O)[C@H]2O)c(OC)c1 | 81.4% | –
O=C1NC(=O)/C(=C\c2ccc3nccc(-c4ccncc4)c3c2)S1 | – | 0.517 µM (active)
C=C1C[C@@H]2CC[C@@]34C[C@H]5O[C@H]6[C@@H](O3)[C@H]3O[C@H](CC[C@@H]3O[C@H]6[C@H]5O4)CC(=O)C[C@@H]3[C@@H](OC)[C@@H](C[C@H](O)CN)O[C@H]3C[C@H]3O[C@@H](CC[C@@H]1O2)C[C@@H](C)C3=C | – | 0.0005 µM (active)
CC(C)n1cnc2c(-c3cnc(N)nc3)nc(N3CCOCC3)nc21 | – | 3.17 µM (active)
C[C@]12CC[C@@H]3c4ccc(O[C@@H]5O[C@H](C(=O)O)[C@@H](O)[C@H](O)[C@H]5O)cc4CC[C@H]3[C@@H]1CCC2=O | 106% | –
COc1ccc(C2OCC3C(c4cc(OC)c5c(c4)OCO5)OCC23)cc1OC (stereo not given) | – | 8.93 µM (active)
COc1cccc(NCCC2(c3ccccc3)CC(C)(C)OC(C)(C)C2)c1 | 102% | –
CC1(C)CC[C@]2(C(=O)O[C@@H]3O[C@H](CO[C@@H]4O[C@H](CO[C@@H]5O[C@H](CO)[C@H](O)[C@H](O)[C@H]5O)[C@@H](O)[C@H](O)[C@H]4O)[C@@H](O)[C@H](O[C@@H]4O[C@H](CO)[C@@H](O)[C@H](O)[C@H]4O)[C@H]3O)[C@H](O)C[C@]3(C)C(=CCC4[C@@]5(C)CC[C@H](O[C@@H]6OC[C@@H](O)[C@H](O)[C@H]6O)[C@@](C)(C(=O)O)C5CC[C@]43C)[C@@H]2C1 (stereo not given in full) | 90.5% [at 9.25 µM] | –
C/C(=C/CCC(CO)C1CCC2(C)C3CCC4C(C)(C)C(OC5OC(CO)C(O)C(O)C5O)CC(O)C45CC35CCC12C)COC1OC(CO)C(O)C(O)C1O (stereo not given) | 72.5% [at 17.3 µM] | –
CCNC(=O)Nc1ccc(-c2nc3c(c(N4CCOCC4C)n2)CCN(C2COC2)C3)cc1 (stereo not given) | – | 1.16 µM (active)
